We go through seven compounds from PubChem BioAssay (EPA / NIEHS).

Activity calls are given as the source filed them. The calls were made as follows: active = hit-call score of the fitted dose curve at least 0.9, where 1 is the maximum; inactive = score below 0.9.

Assay [1] can be described thus: ATG_E_Box_CIS: Attagene CIS-FACTORIAL HepG2 Assay for human Enhancer Box (E-box) (AID 2282936). To be noted: HepG2 E-box cis-reporter transcription, actives raise or lower the signal. Put shortly: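 E-box-driven reporter transcripts measured in transiently transfected HepG2 after 24 h exposure: RNA reverse-transcribed, PCR-amplified, fluorescently labelled, digested and resolved by capillary electrophoresis. Gain or loss relative to DMSO.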

Assay [2] can be described thus: ATG_M_61_CIS: Attagene CIS-FACTORIAL HepG2 Assay for M61 Transcription Factor (Internal Marker) (AID 2282937). To be noted: HepG2 Attagene CIS-FACTORIAL M61 internal marker reporter; actives raise or lower the signal. Put shortly:
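This endpoint serves as an internal background control within a multiplexed HepG2 cis-reporter panel. Cells are exposed for 24 h; reporter mRNA is amplified, fluorescently labelled and sized by capillary electrophoresis, with DMSO as negative control.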

A short description of assay [3]: ATG_EGR_CIS: Attagene CIS-FACTORIAL HepG2 Assay for human Early Growth Response 1 (EGR1) (AID 2282938). To be noted: HepG2 Attagene CIS-FACTORIAL EGR reporter mRNA; actives raise or lower the signal. Put shortly: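 HepG2, transient MRTU transfection (cis promoters), 24 h compound. RNA → RT (oligo-dT) → PCR → 6-FAM labelling → HpaI cut → CE fluorescence. Bidirectional fit, DMSO baseline.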

A short description of assay [4]: ATG_M_19_CIS: Attagene CIS-FACTORIAL HepG2 Assay for M19 Transcription Factor (Internal Marker) (AID 2282939). The conditions noted are these: HepG2 Attagene CIS-FACTORIAL M19 internal marker reporter; actives raise or lower the signal. Put shortly: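 Transfect HepG2 with MRTU reporter library → dose chemical, 24 h → isolate total RNA, reverse-transcribe with oligo(dT) → PCR, 6-FAM label, HpaI cut (2 h, 37 C) → capillary electrophoresis. Bidirectional fit vs DMSO.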

Assay [5] can be described thus: ATG_Ets_CIS: Attagene CIS-FACTORIAL HepG2 Assay for human Erythroblast Transformation Specific (ETS) (AID 2282941). To be noted: HepG2 ETS cis-reporter transcription, actives raise or lower the signal. Put shortly:
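Cis-regulated reporter mRNA induction in HepG2 (transient transfection), 24 h exposure, RT-PCR plus capillary electrophoresis detection; DMSO serves as negative control and baseline.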

For assay [6], the target named is Hepatocyte nuclear factor 3-beta (Homo sapiens) (UniProt Q9Y261). In words: ATG_FoxA2_CIS: Attagene CIS-FACTORIAL HepG2 Assay for human Forkhead box A2 (FOXA2) (AID 2282942). To be noted: HepG2 cis-reporter transcription factor activity, 24 h; actives raise or lower the signal. Put shortly:
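Cells: HepG2, transient multiplex reporter transfection. Exposure 24 h. Detection: reporter-specific RT-PCR, fluorescent labelling, restriction digest, capillary electrophoresis. Analysis: bidirectional curve fit, DMSO as negative control.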

The nature of assay [7]: ATG_FoxO_CIS: Attagene CIS-FACTORIAL HepG2 Assay for human Forkhead box O (FoxO) (AID 2282943). The conditions noted are these: HepG2 Attagene cis-reporter, FoxO element, mRNA; actives raise or lower the signal. Put shortly:
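HepG2, transient MRTU transfection (cis element, endogenous TFs). Dose 24 h. TriZol RNA → oligo(dT) RT → PCR → 6-FAM primer extension → HpaI cut → CE. Gain/loss vs DMSO.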

Assay [8] is described as follows: ATG_GATA_CIS: Attagene CIS-FACTORIAL HepG2 Assay for human GATA Binding Protein (AID 2282944). To be noted: HepG2 GATA cis-element reporter, Attagene multiplex mRNA; actives raise or lower the signal. Put shortly:
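Transient MRTU transfection, HepG2, 24 h compound exposure. Total RNA → oligo(dT) RT → PCR → 6-FAM primer extension → HpaI cut → CE. Bidirectional fit vs DMSO.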

A short description of assay [9]: ATG_GLI_CIS: Attagene CIS-FACTORIAL HepG2 Assay for human Zinc Finger Protein GLI1 (AID 2282945). The conditions noted are these: HepG2, Attagene cis-factorial reporter mRNA, GLI element; actives raise or lower the signal. Put shortly: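 Bidirectional curve fits relative to DMSO, using reporter mRNA levels from RT-PCR plus capillary electrophoresis. Cells were HepG2 transiently carrying cis-regulated reporter constructs, harvested 24 h after dosing.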

For assay [10], the target named is Bile acid receptor (Homo sapiens) (UniProt Q96RI1). As to the kind of experiment: ATG_IR1_CIS: Attagene CIS-FACTORIAL HepG2 Assay for human Nuclear Receptor Subfamily 1 Group H Member 4 (NR1H4), IR1 submotif (AID 2282946). The conditions noted are these: IR1 reporter transcription, actives raise or lower the signal. Put shortly: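 HepG2 cells transiently transfected with multiplexed cis-element reporter units read endogenous transcription factor activity. After 24 h compound exposure, reporter mRNA was quantified by RT-PCR, fluorescent labelling, HpaI digestion and capillary electrophoresis; bidirectional fitting versus DMSO baseline.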

The nature of assay [11]: ATG_ISRE_CIS: Attagene CIS-FACTORIAL HepG2 Assay for human Interferon Regulatory Factor 1 (IRF1) binding to an Interferon-Stimulated Response Element (ISRE) (AID 2282948). To be noted: HepG2 ISRE cis-reporter (Attagene), mRNA transcription readout; actives raise or lower the signal. Put shortly: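 Multiplexed mRNA reporter readout in human liver HepG2 cells: cis-element-driven reporters transfected, compound added for 24 h, transcripts amplified, fluorescently labelled and sized by capillary electrophoresis; curve fitting bidirectional against DMSO.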

The nature of assay [12]: ATG_M_32_CIS: Attagene CIS-FACTORIAL HepG2 Assay for M32 Transcription Factor (Internal Marker) (AID 2282949).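 Also: background control marker of the multiplexed CIS panel rather than a real target.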 To be noted: HepG2 Attagene cis-factorial M32 reporter, mRNA; actives raise or lower the signal. Put shortly:
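HepG2 transfectants (cis-regulated reporter transcription units) dosed 24 h. Reporter mRNA by RT-PCR plus CE, analysed as gain or loss relative to DMSO.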

The nature of assay [13]: ATG_M_06_CIS: Attagene CIS-FACTORIAL HepG2 Assay for M06 Transcription Factor (Internal Marker) (AID 2282950). The conditions noted are these: HepG2 Attagene CIS-FACTORIAL M06 internal marker reporter; actives raise or lower the signal. Put shortly: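 Read-out is fluorescence of labelled reporter cDNA fragments resolved by capillary electrophoresis after RT-PCR. Cells: HepG2 carrying transfected cis-promoter reporter units, treated 24 h. Gain or loss of signal fitted relative to DMSO.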

For assay [14], the target named is Hypoxia-inducible factor 1-alpha (Homo sapiens) (UniProt Q16665). In words: ATG_HIF1a_CIS: Attagene CIS-FACTORIAL HepG2 Assay for human Hypoxia Inducible Factor 1 (HIF1A) (AID 2282951). The conditions noted are these: HepG2 Attagene cis-factorial HIF1a reporter transcription; actives raise or lower the signal. Put shortly:
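HepG2, transient cis-reporter library, 24 h dosing. RNA → RT (oligo dT) → PCR → 6-FAM primer extension → HpaI → CE. Bidirectional curve fit vs DMSO.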

Assay [15] deals with Hepatocyte nuclear factor 6 (Homo sapiens) (UniProt Q9UBC0). In words: ATG_HNF6_CIS: Attagene CIS-FACTORIAL HepG2 Assay for human Hepatocyte Nuclear Factor 6 (HNF6) (AID 2282952). To be noted: HepG2 Attagene cis-factorial HNF6 reporter transcription; actives raise or lower the signal. Put shortly:
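Endogenous factor activity read in transiently transfected HepG2 via promoter-regulated reporter transcripts. RNA harvested 24 h post-dosing, reverse-transcribed, PCR-amplified, FAM-labelled, HpaI-digested and resolved by capillary electrophoresis; fitted in both directions against DMSO.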

The nature of assay [16]: ATG_MRE_CIS: Attagene CIS-FACTORIAL HepG2 Assay for human Metal Responsive Element (MRE) (AID 2282954). To be noted: HepG2 MRE cis-reporter transcription, Attagene multiplex; actives raise or lower the signal. Put shortly:
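Endogenous MRE-dependent transcription read as reporter mRNA in transiently transfected human HepG2 cells at 24 h. RNA reverse-transcribed, PCR-amplified, labelled and resolved by capillary electrophoresis; gain or loss relative to DMSO.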

Assay [17] addresses Heat shock factor protein 1 (Homo sapiens) (UniProt Q00613). In words: ATG_HSE_CIS: Attagene CIS-FACTORIAL HepG2 Assay for human Heat Shock Transcription Factor 1 (HSE) (AID 2282953). The conditions noted are these: HepG2 HSE cis-reporter, Attagene RNA transcription; actives raise or lower the signal. Put shortly:
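HepG2, transient MRTU transfection, cis-promoter reporters (endogenous TF activity). 24 h compound. RNA → oligo(dT) RT → PCR → 6-FAM primer extension → HpaI cut → CE. Bidirectional fit vs DMSO.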

For assay [18], the target named is Paired box protein Pax-6 (Homo sapiens) (UniProt P26367). As to the kind of experiment: ATG_Pax6_CIS: Attagene CIS-FACTORIAL HepG2 Assay for human Paired Box 6 (PAX6) (AID 2282956). The conditions noted are these: HepG2 CIS-FACTORIAL PAX6 reporter transcription, RNA readout; actives raise or lower the signal. Put shortly: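 Fluorescent RT-PCR products separated by capillary electrophoresis report PAX6-linked promoter mRNA in HepG2 cells 24 h post-dose. Curves fitted bidirectionally, DMSO as negative control.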

A short description of assay [19]: ATG_GRE_CIS: Attagene CIS-FACTORIAL HepG2 Assay for human Glucocorticoid Response Elements (GRE) (AID 2282947). The conditions noted are these: HepG2 GRE cis-reporter, Attagene multiplex mRNA; actives raise or lower the signal. Put shortly:
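Reporter transcripts read by RT-PCR with capillary electrophoresis fluorescence after a 24 h chemical exposure of HepG2 cells transiently transfected with multiple cis-element reporter units. Gain or loss fitted against DMSO.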

Sequence of Hepatocyte nuclear factor 6 (Homo sapiens) (Q9UBC0 whole entry, looked up): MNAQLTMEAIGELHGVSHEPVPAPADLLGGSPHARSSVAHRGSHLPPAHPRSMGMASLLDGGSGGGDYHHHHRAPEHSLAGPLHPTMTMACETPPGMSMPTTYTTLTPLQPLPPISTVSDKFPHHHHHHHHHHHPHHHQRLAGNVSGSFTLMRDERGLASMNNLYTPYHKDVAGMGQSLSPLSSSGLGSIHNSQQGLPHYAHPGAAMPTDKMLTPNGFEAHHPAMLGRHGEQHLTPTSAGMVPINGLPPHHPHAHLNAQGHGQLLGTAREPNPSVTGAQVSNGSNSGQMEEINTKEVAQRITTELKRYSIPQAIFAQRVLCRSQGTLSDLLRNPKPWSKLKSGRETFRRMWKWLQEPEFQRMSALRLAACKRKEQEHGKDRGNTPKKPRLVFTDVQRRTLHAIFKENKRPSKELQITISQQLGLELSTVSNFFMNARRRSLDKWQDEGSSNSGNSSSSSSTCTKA
Sequence of Bile acid receptor (Homo sapiens) (Q96RI1 whole entry, looked up): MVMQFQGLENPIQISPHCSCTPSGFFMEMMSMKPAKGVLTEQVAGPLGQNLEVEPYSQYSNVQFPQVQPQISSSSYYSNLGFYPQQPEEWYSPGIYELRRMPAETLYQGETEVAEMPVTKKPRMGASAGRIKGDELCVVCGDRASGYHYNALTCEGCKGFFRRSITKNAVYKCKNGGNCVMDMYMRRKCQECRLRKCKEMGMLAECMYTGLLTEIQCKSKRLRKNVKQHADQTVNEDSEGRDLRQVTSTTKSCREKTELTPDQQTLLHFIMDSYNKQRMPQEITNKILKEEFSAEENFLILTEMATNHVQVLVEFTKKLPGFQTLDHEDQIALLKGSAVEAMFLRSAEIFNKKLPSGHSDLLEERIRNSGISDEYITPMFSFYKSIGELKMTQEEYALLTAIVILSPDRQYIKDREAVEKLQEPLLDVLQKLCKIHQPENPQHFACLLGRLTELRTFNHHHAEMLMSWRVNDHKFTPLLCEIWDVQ
Sequence of Paired box protein Pax-6 (Homo sapiens) (P26367 whole entry, looked up): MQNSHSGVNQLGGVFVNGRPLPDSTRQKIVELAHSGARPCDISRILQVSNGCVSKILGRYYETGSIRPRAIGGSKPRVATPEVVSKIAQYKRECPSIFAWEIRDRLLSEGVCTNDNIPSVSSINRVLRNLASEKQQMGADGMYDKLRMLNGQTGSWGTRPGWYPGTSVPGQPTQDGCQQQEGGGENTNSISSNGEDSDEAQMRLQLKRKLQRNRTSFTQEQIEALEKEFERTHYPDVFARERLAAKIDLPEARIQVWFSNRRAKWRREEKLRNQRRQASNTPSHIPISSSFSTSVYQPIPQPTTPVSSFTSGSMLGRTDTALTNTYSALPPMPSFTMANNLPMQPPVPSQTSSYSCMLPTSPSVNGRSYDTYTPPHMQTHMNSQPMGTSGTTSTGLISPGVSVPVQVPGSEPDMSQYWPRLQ
Sequence of Hepatocyte nuclear factor 3-beta (Homo sapiens) (Q9Y261 whole entry, looked up): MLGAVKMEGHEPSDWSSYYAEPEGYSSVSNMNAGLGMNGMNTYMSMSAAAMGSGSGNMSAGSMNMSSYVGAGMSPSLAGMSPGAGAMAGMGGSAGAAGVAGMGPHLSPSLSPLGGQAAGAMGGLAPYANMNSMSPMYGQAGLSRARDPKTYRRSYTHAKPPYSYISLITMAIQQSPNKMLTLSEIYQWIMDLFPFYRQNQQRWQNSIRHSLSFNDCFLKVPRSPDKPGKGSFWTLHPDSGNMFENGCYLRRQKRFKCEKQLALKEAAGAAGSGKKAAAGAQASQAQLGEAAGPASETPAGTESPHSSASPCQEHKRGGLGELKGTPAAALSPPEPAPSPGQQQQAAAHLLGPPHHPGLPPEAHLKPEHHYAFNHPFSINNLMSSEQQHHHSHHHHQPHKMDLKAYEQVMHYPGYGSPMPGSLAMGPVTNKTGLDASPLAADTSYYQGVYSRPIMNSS
Sequence of Heat shock factor protein 1 (Homo sapiens) (Q00613 whole entry, looked up): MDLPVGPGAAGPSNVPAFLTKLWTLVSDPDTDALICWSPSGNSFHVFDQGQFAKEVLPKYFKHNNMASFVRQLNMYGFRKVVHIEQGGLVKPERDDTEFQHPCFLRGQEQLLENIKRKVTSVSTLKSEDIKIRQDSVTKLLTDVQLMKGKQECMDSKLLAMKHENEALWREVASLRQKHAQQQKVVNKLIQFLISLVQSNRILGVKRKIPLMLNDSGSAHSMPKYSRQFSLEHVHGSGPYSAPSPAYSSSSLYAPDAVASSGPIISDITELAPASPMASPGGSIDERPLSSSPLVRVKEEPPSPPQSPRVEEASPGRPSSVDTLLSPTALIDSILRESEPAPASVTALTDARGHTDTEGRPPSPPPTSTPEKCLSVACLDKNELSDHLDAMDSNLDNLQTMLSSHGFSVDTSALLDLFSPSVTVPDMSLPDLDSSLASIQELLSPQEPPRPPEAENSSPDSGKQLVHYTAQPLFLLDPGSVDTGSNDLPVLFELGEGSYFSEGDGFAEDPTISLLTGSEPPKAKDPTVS
Sequence of Hypoxia-inducible factor 1-alpha (Homo sapiens) (Q16665 whole entry, looked up): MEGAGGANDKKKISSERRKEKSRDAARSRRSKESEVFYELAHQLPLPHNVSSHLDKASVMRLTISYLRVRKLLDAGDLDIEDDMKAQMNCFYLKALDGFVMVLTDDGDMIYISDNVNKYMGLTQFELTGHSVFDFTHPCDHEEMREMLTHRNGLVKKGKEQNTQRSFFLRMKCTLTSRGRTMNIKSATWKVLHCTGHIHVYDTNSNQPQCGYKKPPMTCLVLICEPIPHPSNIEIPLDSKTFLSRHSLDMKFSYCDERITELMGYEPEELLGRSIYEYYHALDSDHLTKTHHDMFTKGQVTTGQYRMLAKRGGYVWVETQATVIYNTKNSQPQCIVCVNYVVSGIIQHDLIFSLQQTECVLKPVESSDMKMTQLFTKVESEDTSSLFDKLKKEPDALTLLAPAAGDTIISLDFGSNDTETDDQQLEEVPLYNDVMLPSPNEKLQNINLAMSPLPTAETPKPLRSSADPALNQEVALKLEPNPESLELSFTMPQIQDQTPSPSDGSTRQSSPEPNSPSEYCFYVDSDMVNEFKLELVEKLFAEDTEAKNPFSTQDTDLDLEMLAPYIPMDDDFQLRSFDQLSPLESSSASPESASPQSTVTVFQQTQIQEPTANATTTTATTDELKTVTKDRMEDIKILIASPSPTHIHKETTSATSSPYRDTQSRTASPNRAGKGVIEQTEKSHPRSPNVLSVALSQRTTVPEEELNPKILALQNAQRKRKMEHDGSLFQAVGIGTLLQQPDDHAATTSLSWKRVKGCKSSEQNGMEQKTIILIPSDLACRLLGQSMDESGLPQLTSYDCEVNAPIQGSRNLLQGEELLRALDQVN

Take `CCCCOCCOCCOCc1cc2c(cc1CCC)OCO2`: the outcome in assay [1], in assay [2], in assay [3], in [4], in assay [5] and in [6] was inactive. The compound was classed as inactive in assay [7], in assay [8], in [9], in [10], in assay [11] and in assay [12]. The compound was classed as inactive in assay [13], in assay [14], in assay [15] and in [16].
Regarding `O=C(O)c1ccccc1`, the result in assay [1], in [2], in [3], in assay [4], in assay [5] and in assay [6] was inactive. Moreover, the compound was classed as inactive in assay [7], in assay [8], in assay [9], in assay [11], in [12] and in [13]. The result in assay [14], in assay [15] and in [16] was inactive.
For `COc1c(Cl)ccc(Cl)c1C(=O)O`, the outcome in assay [1], in assay [2], in [3], in [4], in assay [5] and in assay [6] was inactive. In addition, the compound was classed as inactive in assay [7], in assay [8], in assay [9], in assay [11], in assay [12] and in assay [13]. Further, the result in assay [14], in [15], in assay [17], in assay [16] and in assay [18] was inactive.
Take `CCOC(=O)NCCOc1ccc(Oc2ccccc2)cc1`: the outcome in assay [1], in [2], in assay [4], in assay [5], in [6] and in assay [7] was inactive. The result in assay [8], in assay [9], in [11], in assay [12], in assay [13] and in assay [15] was inactive. The compound was classed as inactive in assay [18]. For the same compound, the AC50 (usually the concentration at which the activity in the assay is half-maximal) is 50 µM (active) in assay [3], 88.9 µM (active) in [10], 86 µM (active) in assay [14] and 66.2 µM (active) in [16].
With `CCC(C)OC(=O)N1CCCCC1CCO` (stereo unspecified), the result in assay [1], in assay [2], in assay [3], in [4], in assay [5] and in assay [6] was inactive. The call in assay [7], in assay [8], in assay [9], in assay [10], in assay [11] and in assay [12] was inactive. Moreover, the call in assay [13], in [14], in assay [15], in [17], in [16] and in assay [18] was inactive.
In the case of `CCSC(=O)N(CC(C)C)CC(C)C`, the result in assay [1], in assay [2], in assay [3], in assay [4], in assay [5] and in assay [6] was inactive. The compound was called inactive in [7], in assay [8], in assay [9], in assay [19], in assay [11] and in assay [12]. The compound was classed as inactive in assay [13], in [14], in assay [15], in [16] and in [18].
Regarding `S=C([S-])NCCNC(=S)[S-].[Mn+2]`, the outcome in assay [1], in assay [2], in [3], in assay [4], in assay [5] and in assay [6] was inactive. The result in assay [7], in assay [8], in assay [9], in [19], in assay [11] and in assay [12] was inactive. The compound was classed as inactive in [13], in assay [14], in assay [15] and in assay [16].
